KB-V1 MDR tox: KB-V1 MDR subline cytotoxicity. KB-V1 MDR cells viability, CellTiter-Glo, 72 h. AID 1347076. 400,000 tested, 3.4% active. Potency, µM (series often up to 46.1 µM), actives largely listed as cytotoxic; further: potency means the concentration at half of the fitted maximal effect; nearly all actives have a fitted effect of over 60% in size
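Following 72 h at 37 degrees C with compound, KB-V1 cell viability was read by CellTiter-Glo luminescence, medium being phenol-red-free DMEM plus 10% FBS; concentration-response parameters came from normalized, curve-fitted qHTS data.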
HT1080 IDH1KD tx: toxicity to HT-1080 IDH1 knockdown cells (counter line); HT-1080 IDH1 knockdown viability, ATP luminescence, 48 h; 360,000 tested, 2% active; AID 686971; Potency, µM (highest dose often 46.1 µM), for the others: at the top dose activity, negative = toxicity, hits mostly cytotoxic;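 further: potency means the concentration at half of the fitted maximal effect; 0% = DMSO wells and -100% = cell-free medium wells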
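After a 2 h attachment period, IDH1KD HT-1080 cells took pin-transferred compound for 48 h at 37 °C; ATP-based luminescence after 10 min room-temperature reagent incubation reported viability.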
HT1080-NT tox: kills 2HG-producing HT-1080-NT fibrosarcoma cells. HT-1080-NT fibrosarcoma viability, CellTiter-Glo ATP luminescence, 48 h. Potency, µM (highest dose often 46.1 µM), without a hit: at the top dose activity, negative = less viability, usual class: cytotoxic. 360,000 tested, 1.6% active. AID 686970;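 further: NT is the 2HG producing partner of a matched IDH1 knockdown line; potency means the concentration at half of the fitted maximal effect; 0% = DMSO-treated cells and -100% = media-only wells without cells; nearly all actives have a fitted effect of over 55% in size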
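A 48-hour cytotoxicity screen used HT-1080-NT cells plated 2 hours before compound delivery. ATP-based CellTiter-Glo luminescence measured viability, normalized to DMSO and no-cell controls.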
KB-3-1 tox: KB-3-1 parental cell cytotoxicity; 400,000 tested, 1.4% active; Potency, µM (highest dose often 46.1 µM), most hits filed as cytotoxic; KB-3-1 viability, CellTiter-Glo ATP luminescence, 72 h; further: potency means the concentration at half of the fitted maximal effect; nearly all actives have a fitted effect of over 60% in size
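Multi-concentration cytotoxicity screen in KB-3-1 cells grown in DMEM lacking phenol red with 10% FBS. After 72 h at 37 °C with compound, ATP-dependent luminescence was recorded.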
IL1B secr inh: inhibitors of inflammasome signaling (IL-1 beta secretion); THP-1 LPS/ATP IL-1B secretion, AlphaLISA, 16 h; hits give low values; activity change, % at 57.5 µM; 360,000 tested, 4.7% active; AID 743279; in the data active means activity change below about -50%; inconclusive means mostly about -30% to -49%
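Secreted IL-1B measured by AlphaLISA bead assay after 16 h compound exposure of THP-1 cells; compounds (final up to 57.5 uM) added 1 h before LPS (250 ng/mL) and ATP (1.25 mM) stimulation; lower signal means less secretion.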
Active calls of the source: *; i = inactive; ? = inconclusive; / = no result given; [ ] = remark or other dose. Most compounds without a hit are left out; they make up all but 8.8% or so of the library. Unless noted, the call rests on the fitted dose curve; in most records, active means well fitted curve in the direction sought with a large enough effect; inconclusive means small, poorly fitted or top-dose-only effect, or another doubt; inactive means no such curve, though single readings can be large; an effect the other way counts as inactive or inconclusive. Unless noted, on the % scale 0 is the no-effect control and ±100 the full control effect.

SMILES	KB-V1 MDR tox	HT1080 IDH1KD tx	HT1080-NT tox	KB-3-1 tox	IL1B secr inh
Cc1ccc(N2CC(C(=O)N3CCC(C(=O)Nc4ccc(Br)cc4)CC3)CC2=O)cc1 (configuration not stated)	i	?	-3%	i	-61*
CCCCOCCCNC(=O)C[C@@H]1C[C@@]2(C(=O)OC)CC(C)(C)CC=C2N(Cc2cccc3ccccc23)C1=O	21µM*	21µM*	?	?	-5
COc1ccc(CCNC(=O)c2cc3ccc(Cl)cc3nc2N)cc1	i	?	-13%	?	0
O=C(/C=C/c1ccccc1F)c1cccc([N+](=O)[O-])c1	i	-25%	-13%	i	-9
CCCN(CCC)CC(O)Cn1cc(/C=C/C(=O)c2ccccc2)c2ccccc21 (configuration not stated)	i	15µM*	?	?	-86*
CC(=O)c1cccc(-c2ccnc3c2CC(C(=O)NCC2CC2)O3)c1 (configuration not stated)	i	?	?	?	65
Cc1ccc(NC(=O)c2cnc(N3CCN(c4ccccn4)CC3)c3ccccc23)c(Br)c1	?	?	-14%	?	-28
CCc1cccc(C)c1NC(=O)COC(=O)c1c2c(nc3ccccc13)/C(=C\c1cccs1)CCC2	15µM*	-4%	-1%	i	-11
CCC(Oc1ccc(Br)cc1Cl)C(=O)Nc1nnc(C2CC2)s1 (configuration not stated)	/	2%	2%	/	13
CS(=O)(=O)N(CC(=O)N/N=C/c1ccco1)c1ccccc1Br	i	11%	20%	i	0
COc1ccc(C(CNC(=O)c2ccc(OC)c(S(=O)(=O)N3CCCC3)c2)N2CCCC2)cc1 (configuration not stated)	i	-2%	4%	i	9
COc1ccc(C2=NC(C)(C)Cc3cc(OC)c(OC)cc32)cc1	i	3%	5%	i	-1
Cc1ccc2nc(-c3cccc(NC(=O)c4cccc5c(Cl)cccc45)c3)oc2c1	i	/	/	i	/
CCCCCCCCCCn1ccc(=N)cc1	?	10µM*	?	2.3µM*	-95*
COc1ccc(/C=C2\CCC(C3CCCC3)C2=O)cc1 (configuration not stated)	i	12%	8%	i	0
COc1ccc(NC(=O)C2=CC(c3ccc(C)cc3)=NS(=O)(=O)N2C)cc1OC	i	-2%	1%	i	1
Cc1ccc(-c2cn(S(=O)(=O)c3ccc(C)cc3)nc2N)cc1	13µM*	-7%	5%	i	6
CCOC(=O)c1ccc(NC(=O)Nc2ccc(S(N)(=O)=O)cc2)cc1	i	2%	1%	i	0
CCOC(=O)N1CCN(CCC(=O)c2ccc(Cl)cc2)CC1	?	-18%	?	21µM*	-1
CC1CCN(c2nn3c(=O)c(C(=O)NCCc4ccc(Cl)cc4)cnc3s2)CC1	i	/	/	i	/
CC(C)C[C@H](NC(=O)c1nc[nH]c1C(=O)NC(c1ccccc1)c1ccccc1)C(=O)OC(C)(C)C	?	21µM*	26µM*	?	-69*
Cc1nnc(SCC(=O)NCCC2=CCCCC2)[nH]c1=O	i	11%	8%	i	0
COc1ccc(NC(=O)c2ccc(-n3nc(C)cc3C)cc2)cc1OC	i	-2%	5%	i	-51*
CC(C)N(C(=O)N1CCN(c2ccnc3cc(Cl)ccc23)CC1)C(C)C	?	-21%	-21%	i	-84*
CCN(CC)CCCNc1nc(-n2nc(C)cc2C)nc2sc3c(c12)CC(C)(C)OC3	i	?	?	i	-57*
SMILES	KB-V1 MDR tox	HT1080 IDH1KD tx	HT1080-NT tox	KB-3-1 tox	IL1B secr inh
O=CC(=Cc1ccccc1)c1ccccc1	i	1%	-1%	i	-7
FC(F)(F)c1nc(-c2ccncc2)ncc1-c1nnnn1-c1ccccc1	21µM*	-6%	0%	i	22
CCOC(=O)C1=C[C@@H](C2CCCCC2)N(S(=O)(=O)c2ccc([N+](=O)[O-])cc2)[C@H]1c1ccccc1	i	8.2µM*	?	i	-19
CC1=CC(=O)C=C(C)C1=NOS(=O)(=O)c1ccccc1	?	21µM*	?	?	-118*
COc1ccc2c(c1)CC/C(=C\Nc1ccc3c(c1)OCO3)C2=O	i	5%[9.24 µM]	?	i	-87*
O=C(NNc1ccccc1)C(=O)NNc1ccccc1	?	1.2µM*	-18%	?	-15
C=CCc1cc(OC)ccc1OCCCCn1cncn1	i	5%	7%	i	30
Cc1ccc(/C=C2\CCC(C3CCCC3)C2=O)cc1 (configuration not stated)	i	0%	11%	i	5
Cc1ccc(/C=C/c2onc(C)c2S(=O)(=O)N2CCC(C(=O)Nc3cccc(C#N)c3)CC2)cc1	i	/	/	i	/
CC1=C(C)CC(C(=O)Nc2cccc([N+](=O)[O-])c2)C(C(=O)O)C1 (configuration not stated)	i	16%	11%	i	-16
COc1ccc(CN2CC(=O)N(c3ccc(C)c(C)c3)C2=S)cc1OC	?	-14%	-7%	i	30
CCNC(=S)N1N=C2c3ccccc3CCC2C1c1ccc(F)cc1 (configuration not stated)	21µM*	?	?	?	14
COc1ccc(NC(=O)c2cccs2)cc1	i	-5%	-8%	i	-1
C=CCn1c(CSCc2ccccc2)nnc1SCC(=O)N1CCN(c2ccccc2)CC1	10µM*	3%	3%	i	0
O=[N+]([O-])c1cccc(-c2csc(N/N=C/c3cccc(O)c3)n2)c1	?	18µM*	?	?	-168*
CC1(C(=O)Nc2ccccc2)Cc2c(-c3ccc4c(c3)OCO4)ccnc2O1 (configuration not stated)	?	?	?	?	-26
COn1c(SCc2cccc(Cl)c2)nc2ccccc2c1=O	16µM*	-19%	-17%	?	0
CCOC(=O)C1=CCN(S(=O)(=O)c2ccc(C)cc2)C1c1cccc(F)c1 (configuration not stated)	?	-5%	-2%	i	-7
c1ccc(-c2nnc(CSc3nc4ccccc4[nH]3)o2)cc1	13µM*	6%	15%	i	-16
C=CCOc1ccc2ccccc2c1CNCCCN1CCOCC1	16µM*	4%	-3%	i	-10
COC(=O)Cc1ccc(NC(=O)C(c2ccccc2)c2ccccc2)cc1	8.2µM*	7%	3%	i	2
O=S(=O)(c1ccc(F)cc1)N1CCCC(c2nc(-c3ccc(F)cc3)no2)C1 (configuration not stated)	i	10%	7%	i	-9
COc1ccc(NC(=O)CC2C(=O)N(c3ccc(C)cc3)C(=O)N2Cc2ccc3c(c2)OCO3)cc1 (configuration not stated)	i	/	/	i	/
O=P(c1ccccc1)(c1ccccc1)c1nc(-c2ccccc2)oc1N1CCOCC1	i	1%	-3%	i	-24
O=C(c1csc2c1CCCC2)N1CCN(c2cccc(C(F)(F)F)c2)CC1	21µM*	-21%	-4%	i	4

Compound activity as filed in PubChem BioAssay.
